Assay in all cases: NCI-60 one-dose screen, 48 h (100 = growth as untreated, 0 = no growth, -100 = all killed)
What all share (settings): 10 µM unless noted

Assay [1] relates to SK-MEL-2 melanoma.
The subject of assay [2] is EKVX NSCLC.
Assay [3] concerns SN12C renal.
Assay [4] has as its system UO-31 renal.
Assay [5] concerns TK-10 renal.
The test system of assay [6] is ACHN renal.
For assay [7], the system named is CAKI-1 renal.
Assay [8] deals with A498 renal.
Assay [9] deals with CCRF-CEM leukemia.
For assay [10], the system named is MOLT-4 leukemia.
Assay [11] relates to SR leukemia.
Assay [12] concerns RPMI-8226 leukemia.
Assay [13] relates to OVCAR-8 ovarian.
In assay [14] the test system is OVCAR-5 ovarian.
For assay [15], the system named is OVCAR-4 ovarian.
The subject of assay [16] is SK-OV-3 ovarian.
Assay [17] deals with IGROV1 ovarian.
Assay [18] deals with OVCAR-3 ovarian.
The subject of assay [19] is HS 578T breast.
The test system of assay [20] is NCI/ADR-RES ovarian.

These results are taken from PubChem BioAssay (NCI).

About 83,000 compounds went through this panel and 20% of them were active in at least one assay; those are over-represented in the sample as a whole.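 Percent growth is the endpoint: 0 to 100 indicates growth inhibition (40 means 60% inhibition), 0 means no net growth, and negative values indicate cell death.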 A number with no mark means an inactive call. Active and inactive are the calls of the source. How the source made its calls: active means growth percent below 10; inactive means the rest.

For the compound `N#Cc1nc(-c2ccc(F)cc2)oc1S(=O)(=O)N1CCCCC1`, the growth was 81.1% in assay [1]; 98.5% in assay [2]; 80.2% in assay [3]; 84.8% in assay [4]; -69.8% (active) in assay [5]; 3.58% (active) in [6]. Besides, the growth in assay [7] was 91%; in assay [8], 112%; in assay [9], 1.84% (active); in assay [10], -6.66% (active); in assay [11], 1.55% (active); in assay [12] it was 49.4%. Further, the growth in assay [13] was 58.3%; in [14], 95.9%; in [15], 57.4%; in assay [16], 104%; in assay [17] it was 59.6%; in [18], -54.5% (active). Further, the figures for the growth in assay [19] and in assay [20] were 95.6% and 97.7%, respectively.

On to `N#CC1=C(N)Oc2c(ccc3ccccc23)C1c1ccccc1` (stereo not given), for which the growth was 43.1% in assay [1]; 41.9% in assay [2]; 32.5% in assay [3]; 39.3% in assay [4]; 46.8% in assay [5]; 31.2% in assay [6]. Besides, the growth in [7] is 18.1%; in [8] it was 33.7%; in assay [9] it was 9.24% (active); in assay [10], 14.6%; in assay [11], 15.2%; in [12] it was 8.06% (active). For the same compound, the growth in assay [13] was 7.27% (active); in assay [14] it was 33.8%; in assay [15], 50.3%; in assay [16], 12.7%; in [17], 27.2%; in assay [18], -2.34% (active). The growth is 28.8% in assay [19] and 2.65% (active) in assay [20].

As for `CC(=O)Oc1ccc(C)cc1C`, the growth is 99.7% in [1]; 112% in [2]; 102% in [3]; 85.7% in assay [4]; 102% in assay [5]; 101% in assay [6]. The growth is 101% in assay [7]; 87.4% in assay [8]; 102% in assay [9]; 106% in assay [10]; 102% in assay [11]; 102% in [12]. Besides, the growth is 110% in assay [13]; 102% in [14]; 105% in [15]; 106% in assay [16]; 114% in assay [17]; 111% in [18]. Moreover, the figures for the growth in [19] and in assay [20] were 109% and 108%, respectively.

Regarding `CCOC(=O)c1csc(NC(=O)COc2ccc(/C=C3\Oc4ccccc4C3=O)cc2)n1`, the growth was 94.8% in assay [1]; 74% in assay [2]; 91% in assay [3]; -14% (active) in assay [4]; 119% in assay [5]; 108% in assay [6]. In addition, the growth is 91.2% in [7]; 119% in [8]; 23.5% in assay [9]; 42.2% in [10]; 37.9% in [11]; 79.5% in [12]. The growth in [13] is 84.7%; in assay [14], 92.1%; in assay [15] it was 81.6%; in assay [16], 138%; in [17], 6.55% (active); in assay [18], 93.2%. Besides, the growth was 91.1% in assay [19] and 85.4% in assay [20].

For the compound `Cc1sc2nc(NCCc3c[nH]c4ccc(Cl)cc34)[nH]c(=O)c2c1C`, the growth in assay [1] is 78.5%; in [2] it was 41.7%; in [3] it was 51.7%; in assay [4] it was 18.6%; in assay [5], 63.9%; in assay [6], 42.9%. Also, the growth in assay [7] was 12%; in assay [8] it was 69.4%; in [9], 33.9%; in assay [10], 38.7%; in assay [11], 15.7%; in assay [12], 18.8%. In addition, the growth in assay [13] was 38.5%; in assay [14], 62.5%; in [15] it was 60%; in [16] it was 60.6%; in [17], 50.8%; in [18], 64.7%. The growth in [19] was 25.4%; in [20], 47.1%.

Consider `CCOC(=O)C1=C(N)Oc2c(sc3c(F)cccc23)C1c1ccc(O)cc1` (stereo not given), for which the growth in assay [1] was 14.3%; in assay [2] it was 42.4%; in assay [3], 56%; in [4] it was 30.1%; in assay [5] it was 74%; in assay [6] it was 42.3%. Further, the growth in assay [7] was 57.6%; in assay [8], 43.2%; in assay [9], 20.3%; in assay [10], 9.73% (active); in [11], 15.3%; in assay [12], 25.2%. In addition, the growth in [13] is 44.1%; in assay [14] it was 92.4%; in assay [15], 38.4%; in assay [16], 78.9%; in [17] it was 48.9%; in assay [18] it was 45.3%. The growth is 31.9% in assay [19] and 36.6% in [20].

As for `CCCCNCCCCCNc1cc(OC)cc2cccnc12`, the growth was 106% in [1]; 106% in assay [2]; 97.6% in assay [3]; 63.1% in [4]; 100% in [5]; 100% in [6]. The growth in [7] was 114%; in assay [8] it was 87.9%; in [9], 106%; in assay [10], 100%; in assay [11] it was 71.1%; in assay [12] it was 76.9%. The growth is 99.3% in assay [13]; 91.4% in assay [14]; 60.1% in assay [15]; 95.2% in [16]; 118% in [17]; 107% in assay [18]. The growth in [19] was 99%; in assay [20], 95.9%.
